13 compounds from PubChem BioAssay (Tox21) can be followed below.

The nature of assay [1]: Nuclear factor erythroid 2-related factor 2/antioxidant responsive element (Nrf2/ARE) small molecule agonists: luciferase reporter gene qHTS assay in human keratinocytes (AID 1919969; also: nearly all actives have a fitted effect of over 35% in size; also: potency is read from the fitted curve at half-maximal effect). (In general: A reporter such as luciferase makes a cellular process visible.)
Assay [2] addresses KiSS-1 receptor (Homo sapiens) (UniProt Q969F8). The assay can be described thus: Human kisspeptin (KISS1R) small molecule agonists, calcium flux assay in KISS1R-HEK293 cells (AID 1920064; active = well fitted activation curve with a large enough effect in the repeat runs). In a few lines:
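Cell line: HEK293, stable human KISS1R. Dye loading 1 h at 37 C after 18 h culture. Read: kinetic fluorescence, 480/540 nm, 3 min at 1 s intervals.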

A short description of assay [3]: p53 small molecule agonists, cell-based qHTS assay with human liver microsomes (AID 1963577).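 Also: p53 response element beta-lactamase reporter cells with liver microsomes plus NADPH.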 Summed up:
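16 h, 37 C exposure of p53RE-bla cells to compounds with human liver microsomes and NADPH (0.5 mg/mL final each); detection via LiveBLAzer mixture, 2 h dark at room temperature.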

Assay [4] can be described thus: p53 small molecule agonists, cell-based qHTS assay with human liver microsomes: qHTS cell viability counter screen (AID 1963579). Also: nearly all actives have a fitted effect of over 45% in size. Also: potency is read from the fitted curve at half-maximal effect. In a few lines:
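In this multiplexed counter screen, the reporter plates were subsequently treated with CellTiter-Glo so that cell viability, reflected by luminescence, could be recorded for p53RE-bla cells dosed 16 h with compounds under microsomal activation (HLM and NADPH).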

Assay [5] in a line: p53 small molecule agonists, cell-based qHTS assay with rat liver microsomes: qHTS cell viability counter screen (AID 1963580). Also: nearly all actives have a fitted effect of over 45% in size. Summed up: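 Cytotoxicity counter screen: intracellular ATP measured by CellTiter-Glo luminescence in the same wells as the beta-lactamase reporter read, on HCT-116 p53RE-bla cells exposed 16 h at 37 C to compounds with rat liver microsomes and NADPH, each 0.5 mg/mL final.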

Assay [6] in a line: p53 small molecule agonists, cell-based qHTS assay: qHTS cell viability counter screen (AID 1963581). Also: nearly all actives have a fitted effect of over 45% in size. Summed up:
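ATP content measured by luminescence in HCT-116 p53RE-bla cells treated 16 h at 37 C, same wells as the reporter screen.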
(In general: Quantitative high-throughput screening tests each substance at several concentrations.)

The nature of assay [7]: p53 small molecule agonists, cell-based qHTS assay (AID 1963582; active = well fitted activation curve with a large enough effect in the signal ratio in the repeat runs, not every such curve was filed as active; the % refers to the signal ratio). Summed up:
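16 h compound exposure (37 C) of p53 response element–bla cells, preceded by 5 h recovery at 37 C/5% CO2; read-out via LiveBLAzer B/G FRET substrate, 2 h RT, fluorescence intensity.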

In assay [8] the target is 5-hydroxytryptamine receptor 2A (Homo sapiens) (UniProt P28223). Description: 5-hydroxytryptamine receptor 2A (HTR2A) small molecule antagonists, cell-based qHTS assay (AID 1963586). Also: nearly all actives have a fitted effect of over 45% in size. Also: potency is read from the fitted curve at half-maximal effect. In a few lines:
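CHO cells stably expressing human HTR2A were plated for 18 h at 37 C, then loaded with calcium dye for 1 h. Compounds were preincubated 5 min at room temperature before DOI (4 nM solution) was added. Kinetic fluorescence was read for 3 min.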

In assay [9] the target is Muscarinic acetylcholine receptor M1 (Homo sapiens) (UniProt P11229). The assay can be described thus: Cholinergic receptor muscarinic 1 (CHRM1) small molecule agonists, cell-based qHTS assay (AID 1963589). Also: nearly all actives have a fitted effect of over 35% in size. In a few lines: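 Homogeneous fluorescence calcium flux, agonist mode. Human M1-expressing CHO cells; compound dosed at 15 concentrations, three independent runs; signal sampled every 1 sec.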
Muscarinic acetylcholine receptor M1 (Homo sapiens), sequence (P11229 whole entry, looked up): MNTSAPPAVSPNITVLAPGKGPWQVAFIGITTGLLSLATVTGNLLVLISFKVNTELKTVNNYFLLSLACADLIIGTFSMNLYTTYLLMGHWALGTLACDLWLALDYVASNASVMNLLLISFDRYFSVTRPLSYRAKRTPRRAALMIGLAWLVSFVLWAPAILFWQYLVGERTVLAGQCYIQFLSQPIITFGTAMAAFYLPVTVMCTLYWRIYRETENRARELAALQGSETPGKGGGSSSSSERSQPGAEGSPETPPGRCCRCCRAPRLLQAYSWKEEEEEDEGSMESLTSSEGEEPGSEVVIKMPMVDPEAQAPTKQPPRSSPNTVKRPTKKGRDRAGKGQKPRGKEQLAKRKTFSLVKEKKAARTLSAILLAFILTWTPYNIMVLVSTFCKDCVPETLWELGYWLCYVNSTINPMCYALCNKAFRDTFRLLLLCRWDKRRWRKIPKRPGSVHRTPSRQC

Assay [10] can be described thus: cAMP Responsive Elements (CRE) small molecule agonists, cell-based qHTS assay (AID 1963590). Also: potency is read from the fitted curve at half-maximal effect. Summed up:
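HEK 293T cells stably bearing CRE-bla were plated at 2,000 cells per well and rested 18 h. Compounds, positive controls or DMSO were added for 3 h at 37 C. LiveBLAzer B/G substrate was then loaded for 2 h at room temperature.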

A short description of assay [11]: cAMP Responsive Elements (CRE) small molecule antagonists, cell-based qHTS assay (AID 1963591; active = well fitted inhibition curve with a large enough effect in the signal ratio in the repeat runs, not every such curve was filed as active; the % refers to the signal ratio). In a few lines: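 First, CRE-bla HEK293T cells settled 18 h at 37 C. Next, compound and 0.25 uM final NKH477 were applied for 3 h. Last, LiveBLAzer B/G substrate was loaded for 2 h at room temperature.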
Assay [12] has as its target Beta-2 adrenergic receptor (Homo sapiens) (UniProt P07550). The assay can be described thus: Adrenergic beta2 receptor (ADRB2) small molecule antagonists, cell-based qHTS assay (AID 1963592). Also: nearly all actives have a fitted effect of over 50% in size. Also: potency is read from the fitted curve at half-maximal effect. Summed up:
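Assay format: CHO-ADRB2 cells, 18-20hr seeding at 37C/5% CO2, then compound plus 1nM isoproterenol agonist mix for 0.5hr RT. Homogeneous time-resolved fluorescence cAMP detection after 1hr, expressed as 665/615 nm ratio.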

The target of assay [13] is D(2) dopamine receptor (Homo sapiens) (UniProt P14416). The assay can be described thus: Dopamine D2 receptor (DRD2) small molecule agonists, cell-based qHTS assay (AID 1963594). Also: nearly all actives have a fitted effect of over 35% in size. In a few lines:
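HEK293 cells stably expressing human DRD2, pre-treated with PDE inhibitor Ro20-1724 (0.1 mM final) and compound 10 min at room temperature, then stimulated with NKH477 (200nM […]) for 30 min. cAMP read by HTRF (665/620 nm).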

Assay [14] shares this target. Description: Dopamine D2 receptor (DRD2) small molecule antagonists, cell-based qHTS assay (AID 1963595; active = well fitted inhibition curve with a large enough effect in the signal ratio in the repeat runs, with a control signal flat; the % refers to the signal ratio; also: potency is read from the fitted curve at half-maximal effect). Summed up: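 HEK293 cells stably expressing DRD2, preincubated with 0.1 mM Ro20-1724 and compounds 10 min, were stimulated with 200 nM NKH477 plus 12 nM quinpirole for 30 min at room temperature; cAMP measured by HTRF (665/620 nm).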
The nature of assay [15]: G protein-coupled receptor (GPCR) small molecule agonists, calcium flux assay: HEK293 wild type cell line counter screen (AID 1920065). Summed up: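 Tox21 10K compounds, 15 concentrations each in triplicate, pin-transferred in DMSO onto dye-loaded cells; kinetic read at 480/540 nm for 3 min, 1 s intervals.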
Background: Calcium assays in cells follow changes in intracellular calcium, usually with a dye or a luminescent sensor.

The target in assay [16] is Beta-2 adrenergic receptor (Homo sapiens) (UniProt P07550). The assay can be described thus: Adrenergic beta2 receptor (ADRB2) small molecule agonists, cell-based qHTS assay (AID 1963593).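 Also: CHO cells stably overexpressing human ADRB2.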 In a few lines: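 CHO cells stably over-expressing ADRB2 were plated overnight at 37C, then dosed with compounds plus a stimulation mix containing 100uM IBMX and 25uM Ro-20-1724 for 0.5hr at room temperature. cAMP was measured by HTRF competition, 1hr.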
Beta-2 adrenergic receptor (Homo sapiens), sequence (P07550 whole entry, looked up): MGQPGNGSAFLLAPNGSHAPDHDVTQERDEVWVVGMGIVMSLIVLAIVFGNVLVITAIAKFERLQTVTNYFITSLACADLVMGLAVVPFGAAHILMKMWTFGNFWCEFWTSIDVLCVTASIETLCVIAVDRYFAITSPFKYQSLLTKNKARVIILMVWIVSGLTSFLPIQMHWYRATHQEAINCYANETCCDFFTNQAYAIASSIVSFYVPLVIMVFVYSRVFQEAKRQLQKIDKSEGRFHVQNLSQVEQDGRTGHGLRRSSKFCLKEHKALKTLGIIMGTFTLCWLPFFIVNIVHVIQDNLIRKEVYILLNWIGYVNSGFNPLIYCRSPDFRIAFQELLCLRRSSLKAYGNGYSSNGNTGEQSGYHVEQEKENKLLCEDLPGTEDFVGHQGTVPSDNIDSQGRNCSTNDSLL

Assay [17] can be described thus: p53 small molecule agonists, cell-based qHTS assay with rat liver microsomes (AID 1963578). In a few lines: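 With rat liver microsomes and NADPH present (0.5 mg/mL final each), p53RE-bla cells are treated with compound for 16 h at 37 C. LiveBLAzer detection mixture is then applied for 2 h at room temperature in the dark.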
Assay [18] concerns the target Muscarinic acetylcholine receptor M1 (Homo sapiens) (UniProt P11229). The assay can be described thus: Cholinergic receptor muscarinic 1 (CHRM1) small molecule antagonists, cell-based qHTS assay (AID 1963588). Also: nearly all actives have a fitted effect of over 40% in size. Also: potency is read from the fitted curve at half-maximal effect. In a few lines: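 Compounds were tested at 15 concentrations in three independent runs. Dye-loaded CHRM1-CHO cells were exposed 5 min at room temperature before stimulation by acetylcholine added at 50nM. Intracellular calcium was read kinetically on FDSS for 3 min.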

The target in assay [19] is 5-hydroxytryptamine receptor 2A (Homo sapiens) (UniProt P28223). The assay can be described thus: 5-hydroxytryptamine receptor 2A (HTR2A) small molecule agonists, cell-based qHTS assay (AID 1963587). Also: nearly all actives have a fitted effect of over 30% in size. Also: potency is read from the fitted curve at half-maximal effect. In a few lines:
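CHO cells stably expressing human HTR2A, plated 18 h, loaded with calcium dye 1 h at 37 C. Agonist mode: compounds added and intracellular calcium fluorescence recorded kinetically for 2 min at 1 sec intervals.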

Unmarked numbers belong to inactive results. Results filed as inconclusive are left out. Active and inactive are the calls of the source. Unless noted, calls follow the shape of the full dose curve.

KiSS-1 receptor (Homo sapiens), sequence (Q969F8 whole entry, looked up): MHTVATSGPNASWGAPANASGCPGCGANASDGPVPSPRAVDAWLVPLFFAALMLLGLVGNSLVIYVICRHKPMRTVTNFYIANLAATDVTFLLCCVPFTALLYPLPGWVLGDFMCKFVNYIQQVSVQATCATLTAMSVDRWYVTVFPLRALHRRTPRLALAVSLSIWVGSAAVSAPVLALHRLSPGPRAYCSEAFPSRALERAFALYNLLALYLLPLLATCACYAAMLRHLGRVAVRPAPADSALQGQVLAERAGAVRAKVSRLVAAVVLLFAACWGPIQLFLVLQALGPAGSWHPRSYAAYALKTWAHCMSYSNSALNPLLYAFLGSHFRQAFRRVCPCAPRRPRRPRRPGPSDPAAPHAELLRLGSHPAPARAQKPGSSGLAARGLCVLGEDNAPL
5-hydroxytryptamine receptor 2A (Homo sapiens), sequence (P28223 whole entry, looked up): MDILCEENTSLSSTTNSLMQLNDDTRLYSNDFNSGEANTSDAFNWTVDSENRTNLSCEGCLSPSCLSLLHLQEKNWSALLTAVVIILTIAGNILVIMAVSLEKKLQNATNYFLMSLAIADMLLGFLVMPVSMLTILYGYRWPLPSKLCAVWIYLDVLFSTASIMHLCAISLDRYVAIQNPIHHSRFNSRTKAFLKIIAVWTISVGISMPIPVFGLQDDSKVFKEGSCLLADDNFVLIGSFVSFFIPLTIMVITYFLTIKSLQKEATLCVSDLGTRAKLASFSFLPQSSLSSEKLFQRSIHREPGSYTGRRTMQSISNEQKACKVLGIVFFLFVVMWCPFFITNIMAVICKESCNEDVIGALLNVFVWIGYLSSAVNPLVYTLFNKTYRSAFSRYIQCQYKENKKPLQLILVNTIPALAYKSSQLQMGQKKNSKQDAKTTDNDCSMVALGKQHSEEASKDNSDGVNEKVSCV
D(2) dopamine receptor (Homo sapiens), sequence (P14416 whole entry, looked up): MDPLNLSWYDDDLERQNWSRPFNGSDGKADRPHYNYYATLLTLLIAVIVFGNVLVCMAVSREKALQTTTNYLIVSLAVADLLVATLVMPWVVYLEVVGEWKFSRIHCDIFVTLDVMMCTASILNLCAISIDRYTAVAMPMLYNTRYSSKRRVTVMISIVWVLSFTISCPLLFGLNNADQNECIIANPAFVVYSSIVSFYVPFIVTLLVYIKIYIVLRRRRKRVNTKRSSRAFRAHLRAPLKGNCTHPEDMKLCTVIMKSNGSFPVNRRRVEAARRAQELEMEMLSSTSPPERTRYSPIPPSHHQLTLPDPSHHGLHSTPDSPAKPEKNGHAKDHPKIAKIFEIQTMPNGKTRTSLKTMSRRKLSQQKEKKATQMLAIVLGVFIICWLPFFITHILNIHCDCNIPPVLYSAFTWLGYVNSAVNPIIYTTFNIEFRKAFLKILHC

As for `O=S(=O)(O)c1cc(Cl)c(Cl)cc1Cl`, the Potency result in assay [1], in assay [2], in assay [3], in assay [4], in [5] and in [6] was “inactive” in each case. Further, the Potency entry in assay [7], in assay [8], in assay [9], in [10], in [11] and in assay [12] was “inactive” throughout. Further, the Potency entry in assay [13] and in [14] was “inactive” each time.

With `Cc1cccc(Br)c1`, the Potency is 24.5 µM (active) in [1] and 20.6 µM (active) in [4]. Besides, the Potency entry in assay [2], in assay [15], in [3], in assay [5], in [8] and in assay [9] was “inactive” in each case. Moreover, the Potency result in assay [12], in assay [16], in [13] and in [14] was “inactive” each time.

For the compound `CCCCCCCCCCCCCOS(=O)(=O)O`, the Potency entry in assay [1], in assay [2], in [15], in [3], in assay [17] and in assay [5] was “inactive” in each case. The Potency result in assay [6], in assay [7], in assay [18], in assay [9], in [11] and in assay [13] was “inactive” each time. Moreover, the Potency result in assay [14] is “inactive”. Besides, in assay [8], the Potency is 42.1 µM (active).

Take `OC(CCN1CCCCC1)(c1ccccc1)C1CCCCC1` (stereo not drawn): the Potency entry in assay [1], in [2], in [15], in assay [4], in assay [5] and in assay [6] was “inactive” throughout. Moreover, the Potency entry in assay [13] was “inactive”.

`CCC(C)(C)c1cc(O)c(C(C)(C)CC)cc1O`: the Potency in [1] is 4.86 µM (active); in assay [19], 4.9 µM (active). Also, the Potency entry in [2], in assay [15], in assay [3], in assay [17], in assay [5] and in [6] was “inactive” throughout. For the same compound, the Potency result in assay [7], in assay [18], in [9], in assay [10], in [11] and in assay [12] was “inactive” each time. For the same compound, the Potency result in [16], in assay [13] and in [14] was “inactive” each time.

Regarding `CCOC(=O)[C@H](CCc1ccccc1)N[C@H]1CCc2ccccc2N(CC(=O)O)C1=O`, the Potency result in assay [1], in assay [2], in assay [15], in [4], in assay [5] and in [6] was “inactive” in each case. Further, the Potency result in [14] is “inactive”. Besides, in [12], the Potency is 23.7 µM (active).

For `CCc1cc2cc(OC)c(OC)cc2c(Cc2ccccc2)n1`, the Potency result in [1], in assay [2], in assay [15], in assay [3], in assay [17] and in assay [5] was “inactive” each time. Moreover, the Potency entry in assay [7], in assay [18], in assay [9], in assay [12], in [16] and in assay [14] was “inactive” each time. In assay [10], the Potency is 11.9 µM (active).

As for `CN(C)c1ccc(O)c2c1C[C@H]1C[C@H]3[C@H](N(C)C)C(=O)C(C(N)=O)=C(O)[C@@]3(O)C(=O)C1=C2O`, the Potency entry in assay [1], in assay [2], in assay [15], in assay [4], in [5] and in [6] was “inactive” each time. The Potency entry in [8], in [19], in [18], in assay [9], in assay [10] and in [11] was “inactive” each time. Moreover, the Potency result in assay [12], in assay [13] and in assay [14] was “inactive” throughout.

With `OCCN1CCN(CCCN2c3ccccc3Sc3ccc(Cl)cc32)CC1`, the Potency result in assay [1], in assay [2], in assay [15], in [17], in assay [4] and in [5] was “inactive” in each case. Moreover, in assay [6], the Potency result was “inactive”. The Potency in assay [14] is 0.0266 µM (active).

`Cc1nc2ccc(CN(C)c3ccc(C(=O)N[C@@H](CCC(=O)O)C(=O)O)s3)cc2c(=O)[nH]1`: the Potency entry in [1], in assay [2], in assay [15], in [4], in assay [5] and in assay [6] was “inactive” each time. The Potency result in [8], in [18], in [9], in assay [10], in assay [11] and in [12] was “inactive” in each case. In addition, the Potency entry in assay [13] and in assay [14] was “inactive” each time.

For `CC(C)CCC(=O)CCC(C)C`, the Potency entry in assay [1], in assay [2], in assay [15], in [4], in [5] and in assay [6] was “inactive” each time. Besides, the Potency result in assay [8], in [19], in [18], in assay [9], in assay [10] and in assay [11] was “inactive” throughout. Besides, the Potency result in assay [14] is “inactive”.

On to `CCC(C)n1ncn(-c2ccc(N3CCN(c4ccc(OC[C@H]5CO[C@](Cn6cncn6)(c6ccc(Cl)cc6Cl)O5)cc4)CC3)cc2)c1=O` (stereo partly drawn), for which the Potency entry in [1], in assay [2], in assay [15], in [17], in assay [4] and in assay [5] was “inactive” throughout. Moreover, the Potency result in [6], in assay [7], in [10], in [11], in assay [12] and in [16] was “inactive” throughout. The Potency result in assay [13] and in assay [14] was “inactive” each time.

Consider `CN1CCCN(C(c2ccccc2)c2ccc(Cl)cc2)CC1` (stereo not drawn), for which the Potency entry in [1], in [15], in assay [3], in assay [17], in [4] and in [5] was “inactive” throughout. Further, the Potency entry in assay [19], in [9], in [10], in assay [11], in assay [16] and in assay [13] was “inactive” in each case. For the same compound, the figures for the Potency in assay [18] and in [14] were 0.0231 µM (active) and 26.6 µM (active), respectively.
